Compounds with a hit are over-represented: about 0.79% of the library has one in this group of screens.
Candida biofilm = kills Candida albicans biofilms; C. albicans biofilm + clotrimazole, Alamar Blue; inhibition, % at 6 µM; 0.14% of 85,000 active; AID 834;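 active means inhibition above 20%; inactive means inhibition below 20%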;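 further: preformed 24 hr biofilms exposed to compound for 48 hr; 0% = biofilm without compound and 100% = blank killed by clotrimazole plus chlorhexidine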
BAP1 block = human BAP1 deubiquitinase inhibition; calls only at 20 µM; AID 436; recombinant BAP1, Ub-AMC hydrolysis fluorescence kinetic; active compounds read low; 0.48% of 72,000 active; Q92560;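 active means activity remaining at or below 50% of control, provided the compound also passes the data quality filters; inactive means the rest, including low values that fail the filters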;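 further: 100% = DMSO wells rate and 0% = substrate alone blank rate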
Target sequence (Q92560 whole entry, looked up): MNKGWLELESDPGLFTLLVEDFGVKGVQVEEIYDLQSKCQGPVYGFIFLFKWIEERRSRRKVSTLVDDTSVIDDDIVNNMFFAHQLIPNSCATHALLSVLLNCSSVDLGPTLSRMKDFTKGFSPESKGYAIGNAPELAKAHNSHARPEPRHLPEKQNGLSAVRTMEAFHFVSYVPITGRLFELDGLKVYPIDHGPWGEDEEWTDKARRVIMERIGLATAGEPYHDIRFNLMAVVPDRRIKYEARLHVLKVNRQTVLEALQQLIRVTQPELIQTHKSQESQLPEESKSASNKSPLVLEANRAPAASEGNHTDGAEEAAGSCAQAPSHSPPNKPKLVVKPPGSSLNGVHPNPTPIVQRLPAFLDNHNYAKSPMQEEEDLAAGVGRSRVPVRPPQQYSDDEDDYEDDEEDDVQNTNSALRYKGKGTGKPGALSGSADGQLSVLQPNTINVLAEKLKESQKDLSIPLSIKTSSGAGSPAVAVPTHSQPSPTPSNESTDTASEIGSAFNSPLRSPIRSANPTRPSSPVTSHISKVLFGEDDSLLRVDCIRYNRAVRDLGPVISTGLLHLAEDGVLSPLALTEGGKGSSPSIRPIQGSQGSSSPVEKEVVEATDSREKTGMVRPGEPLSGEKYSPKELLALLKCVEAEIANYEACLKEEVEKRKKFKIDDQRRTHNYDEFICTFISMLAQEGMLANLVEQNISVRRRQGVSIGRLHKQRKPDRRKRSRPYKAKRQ
sEH inhibitor = soluble epoxide hydrolase (human) inhibition | inhibition, % at 2 µM | P34913 | AID 707 | 0.34% of 91,000 active | recombinant human sEH enzymatic activity assay; in the data active means inhibition above about 80%
PTPN22 inh 2 = LYP (human) phosphatase inhibition | Q9Y2R2 | recombinant LYP catalytic domain, DiFMUP fluorescence | inhibition, % at 2 µM | 0.21% of 96,000 active | AID 640;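 active means inhibition at 2 µM at or above a set limit, the screen mean plus 3 SD, cut at about 24% in these data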;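 further: 0% = DMSO with enzyme and 100% = enzyme fully blocked by orthovanadate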
sEH act = soluble epoxide hydrolase (human) activation | P34913 | purified human sEH enzymatic activity, activator screen | activation, % at 2 µM | 0.04% of 91,000 active; in the data active means activation above about 37%
LYP act = increases human PTPN22 phosphatase activity; recombinant LYP, DiFMUP fluorescence; 0 = plate median, 100 = signal doubled; activation, % at 2 µM; 0.11% of 96,000 active; AID 697;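 active means activation at 2 µM above a set limit, the mean plus 5 SD, cut at about 37% in these data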
* = called active by the depositor; i = inactive; x = no result shown; + = active, no number.

SMILES | Candida biofilm | BAP1 block | sEH inhibitor | PTPN22 inh 2 | sEH act | LYP act
COC(=O)c1ccc(NC(=O)Cn2nc(SC)n(N)c2=S)cc1 | 27* | x | x | x | x | x
Cc1ccc(-n2nnnc2SCC(=O)Nc2ccc3c(c2)OCCO3)cc1C | 10 | x | 32 | -13 | -30 | 14
CCOc1ccc2c3c(c(=O)oc2c1)CCCC3 | x | i | x | x | x | x
O=C(Nc1ccc2c(c1)OCCO2)NC12CC3CC(CC(C3)C1)C2 | 5 | i | 97* | -11 | -97 | 5
CCN(CC(=O)NC(c1ccccc1)c1ccccc1)Cc1nc2ccccc2c(=O)[nH]1 | -7 | x | 8 | -2 | -5 | 2
Cc1cc(C(C)(C)C)cc(C)c1COC(=O)C1CCC(=O)N1 (stereo not drawn) | 1 | i | 0 | 27* | -1 | -28
CC(=O)c1cccc(NC(=O)c2cc3nc4c(c(C(F)(F)F)n3n2)CCc2ccccc2-4)c1 | x | i | x | x | x | x
Cc1ccc(C)c(OCC(=O)N/N=C/c2c(C)nn(-c3ccccc3)c2Cl)c1 | x | x | 4 | 28* | -5 | -29
O=c1c(-c2ccc(O)cc2)coc2cc(O)ccc12 | x | + | x | x | x | x
C=CCOC(=O)C1=C(C)NC2=C(C(=O)CC(C)(C)C2)C1c1ccc(OC)c(OC)c1 (stereo not drawn) | x | i | x | x | x | x
c1ccc(-c2ccc(C3=Nn4c(nnc4-c4cc(-c5ccccc5)n[nH]4)SC3)cc2)cc1 | 5 | x | 7 | 42* | -6 | -40
O=C(NNC(=O)c1cc2cc3ccccc3nc2s1)c1cccc(Cl)c1 | x | x | -6 | 27* | 13 | -25
CC(=O)Nc1cc(C(C)(C)C)c(O)c(C(C)(C)C)c1 | 68* | x | -6 | 4 | 5 | -1
COc1cccc(-c2nc(-c3ccccc3)c(-c3cc([N+](=O)[O-])ccc3C)[nH]2)c1OC | x | i | x | x | x | x
O=C(Cn1cnc2ccccc21)Nc1ccc(C(=O)O)cc1 | x | x | 7 | 33* | -6 | -35
Cc1ccc(C)c(NC(=S)NCCN2CCOCC2)c1 | x | x | -2 | 0 | -1 | -2
Cc1ccc(N2C(=O)c3ccccc3C2=O)cc1C | 0 | x | 0 | 4 | 1 | -5
Cc1cc(S(=O)(=O)Nc2ccccc2C(=O)O)ccc1Cl | 11 | i | -3 | -6 | 4 | 3
COc1ccc(C(=O)n2nc(C)c(Sc3ccc(C)cc3)c2C)cc1 | x | i | x | x | x | x
Nc1cc([N+](=O)[O-])ccc1N1CCCCC1 | x | i | x | x | x | x
CC(C)c1nnc(NC(=O)c2ccc(S(=O)(=O)N(C)C)cc2)s1 | x | i | x | x | x | x
CC(C)(C)c1ccc(-c2nc(-c3ccncc3)no2)cc1 | 1 | x | -11 | -8 | 10 | 5
CCOc1ccccc1C(=O)Nc1cccc(C)c1C | x | i | x | x | x | x
C/C(Nc1ccc(Cl)cc1)=C(/C#N)C(N)=O | 50* | x | -13 | 5 | 13 | -4
O=C1C2C3C=CC(O3)C2C(=O)N1c1ccccc1[N+](=O)[O-] (stereo not drawn) | x | i | x | x | x | x
SMILES | Candida biofilm | BAP1 block | sEH inhibitor | PTPN22 inh 2 | sEH act | LYP act
COc1ccc(S(=O)(=O)Nc2ccc(N(C)C(C)=O)cc2)cc1 | 42* | x | -9 | -4 | 8 | 7
CN(C)c1ccc(C(=O)OCc2ccccc2)cc1 | 43* | x | -14 | 2 | 8 | 0
CC1CCCN(S(=O)(=O)c2ccc(C(=O)Nc3nnc(-c4ccccc4Cl)o3)cc2)C1 (stereo not drawn) | 7 | i | 82* | 9 | -82 | -10
COc1ccc(NC(=O)CC23CC4CC(CC(C4)C2)C3)cc1 | x | i | x | x | x | x
CC(=O)NC1CC2CCCC(C1)N2C(=O)Nc1ccc(Cl)c(C(F)(F)F)c1 (stereo not drawn) | 5 | i | 87* | 3 | -88 | -6
Cn1cc(S(=O)(=O)N2CCN(C(=O)c3ccco3)CC2)c(=O)n(C)c1=O | 20* | i | -4 | -2 | 3 | 1
CCCCn1c(=S)[nH]c2c1c(=O)[nH]c(=O)n2C | x | i | x | x | x | x
Cn1c(C(=O)N2CCCC(C(=O)NCCCSC3CCCCC3)C2)cc2sccc21 (stereo not drawn) | 7 | i | 92* | -3 | -92 | 0
COC(=O)c1sccc1NC(=O)c1ccc(Cl)s1 | 6 | i | -6 | -2 | 9 | 2
CC(C)(C)C(=O)Nc1ccc(C(C)(C)C)cc1[N+](=O)[O-] | x | i | x | x | x | x
Cc1ccc(-c2nnc(CSc3nnc(COc4cccc5ccccc45)n3-c3ccccc3)o2)cc1 | x | x | -1 | 33* | 0 | -33
O=C(NC12CC3CC(CC(C3)C1)C2)N1CCC(O)(c2ccc3c(c2)OCO3)CC1 | 6 | i | 88* | 0 | -88 | -2
CCOC(=O)c1c2ccc(OCC(=O)N/N=C/c3ccc(C)cc3)cc2n2ccccc12 | x | x | 5 | 24* | -4 | -22
CC(C)CNc1nnnc2c1sc1nc(N3CCOCC3)c3c(c12)CC(C)(C)SC3 | x | x | 4 | 25* | 0 | -21
CCCc1cc(=O)oc2cc(OC(C)C(=O)O)ccc12 (stereo not drawn) | x | i | x | x | x | x
COc1cc(S(=O)(=O)NCc2ccc3c(c2)OCO3)ccc1Cl | 10 | x | -4 | -1 | 5 | 1
C=CCNC(=S)NNC(=O)c1cccn(Cc2ccc(Cl)cc2)c1=O | x | x | -2 | 53* | -1 | -52
COc1cnc(-c2ccccn2)nc1Sc1ccc(Cl)cc1 | x | x | -11 | 30* | 12 | -28
COc1ccc(/C=N/NC(=O)c2ccc(COc3ccccc3Cl)o2)cc1 | x | x | 84* | 4 | -84 | 0
O=C1CCC(=O)N1OCCOc1ccc2c(c1)CCC2 | -2 | i | 5 | -7 | -2 | 6
CCOc1ccc(C2C(N3C(=O)c4ccc([N+](=O)[O-])cc4C3=O)C(=O)N2c2ccc(Cl)cc2)cc1 (stereo not drawn) | x | i | x | x | x | x
CCn1cc(C(=O)O)c(=O)c2cc(F)c(N3CCNCC3)cc21 | 22* | i | x | x | x | x
COC(=O)c1cccc(NC(=O)Cn2cnc3ccccc3c2=O)c1 | 1 | i | 9 | -7 | -11 | 5
Cc1cc(-c2ccccc2)nc(N2CCC(C(=O)NCc3ccccc3Cl)CC2)n1 | 9 | x | 82* | -2 | -82 | 1
COc1ccccc1N1CCN(C(=O)CCn2c(=O)[nH]c3ccsc3c2=O)CC1 | 7 | x | -9 | -1 | 10 | -1
O=C(CCn1cnc2ccccc2c1=O)Nc1ccc(Cl)c(Cl)c1 | 41* | x | 20 | 7 | -17 | -4
Cc1cc(SCC(=O)N/N=C/c2ccc(O)c(O)c2O)c(C)cc1Br | x | x | -4 | 57* | 2 | -57
Cc1cccc2sc(NC(=O)CSc3nc4ccccc4o3)nc12 | 52* | x | -4 | -1 | 6 | -2
CCC(C)NC(=O)Nc1ccc2c(c1)N(C)C(=O)c1ccccc1S2 (stereo not drawn) | -2 | x | 88* | 13 | -88 | -14

Screening results: PubChem, several laboratories
